Source: PubChem BioAssay
The list is not random: actives were taken first. Their share in the collection is about 2.3%.
Mcl-1 Bim block – inhibitors of Bim peptide binding to Mcl-1, primary screen, biochemical, bead-based flow cytometry, multiplex; Induced myeloid leukemia cell differentiation protein Mcl-1 (Homo sapiens), Q07820; Bim peptide-Mcl-1 binding; inhibition, % at 10 µM; 0.1% of 190,000 active; AID 1009, 2008; in the data active means inhibition above about 40%;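 further: 0% = no compound tracer wells and 100% = peptide blocker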
Target sequence (Q07820 whole entry, looked up): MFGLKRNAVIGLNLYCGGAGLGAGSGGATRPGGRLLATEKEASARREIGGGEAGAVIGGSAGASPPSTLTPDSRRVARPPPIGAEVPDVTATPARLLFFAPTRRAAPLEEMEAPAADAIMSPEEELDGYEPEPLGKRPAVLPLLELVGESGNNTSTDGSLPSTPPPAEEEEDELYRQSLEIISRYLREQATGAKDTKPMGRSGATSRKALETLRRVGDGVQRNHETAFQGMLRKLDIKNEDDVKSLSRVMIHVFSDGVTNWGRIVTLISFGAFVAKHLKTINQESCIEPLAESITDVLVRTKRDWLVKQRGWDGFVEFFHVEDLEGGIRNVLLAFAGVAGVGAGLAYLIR
GLD-1 TGE inh – GLD-1/TGE RNA complex disruptors, primary screen, biochemical, fluorescence polarization. purified GLD-1 + fluorescein TGE RNA. inhibition, % at 5.96 µM. 0.44% of 320,000 active;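 active means percent inhibition above a per-plate cutoff, the plate mean of test compounds plus 3 SD, cut at about 30% in these data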;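 further: 0% = DMSO wells with GLD-1 and probe and 100% = wells lacking GLD-1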
MCL1-BIM inh – inhibitors of MCL1 binding to BIM-BH3, primary screen, biochemical, fluorescence polarization; Induced myeloid leukemia cell differentiation protein Mcl-1 (Homo sapiens), Q07820; GST-MCL1 / FITC-Bim-BH3 fluorescence polarization; inhibition, % at 10.9 µM; 0.68% of 320,000 active; AID 2057, 2009;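 active means inhibition above the mean inhibition of all tested compounds plus 3 SD, set per campaign, cut at about 40% in these data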;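 further: 0% = DMSO wells and 100% = unlabeled Bim-BH3 peptide control; higher means more loss of mP so more displacement of Bim peptide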
Mcl1-Noxa inh – Mcl-1/Noxa binding inhibitors, primary screen, biochemical, TR-FRET, 1536-well; Induced myeloid leukemia cell differentiation protein Mcl-1 (Homo sapiens), Q07820; TR-FRET Mcl-1/Noxa peptide binding, 2 h; inhibition, % at 21.7 µM; 1.5% of 220,000 active; AID 1022, 2008;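 active means compounds that cut the protein-peptide binding signal by more than 50% relative to plate controls in a single-dose test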;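 further: His-tagged Mcl-1 with rhodamine Noxa BH3 peptide and terbium anti-His antibody; 0% = Mcl-1 plus Noxa peptide wells and 100% = peptide-only wells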
Bcl-xL primary – inhibitors of human Bcl-xL, primary screen, biochemical, fluorescence polarization, HTS | GST-Bcl-xL / FITC-Bim BH3 peptide fluorescence polarization | AID 2129, 2009 | Bcl-2-like protein 1 (Homo sapiens), Q07817 | 0.7% of 320,000 active | inhibition, % at 10.9 µM;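 active means inhibition above the mean of all tested compounds plus 3 SD, cutoff set per campaign, cut at about 30% in these data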;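 further: 0% = DMSO wells and 100% = unlabeled Bim-BH3 peptide competitor; inhibitors lower millipolarization by displacing the labeled peptide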
Mcl1 Bid PPI – Mcl-1/Bid binding inhibitors, primary screen, biochemical, TR-FRET, 1536-well; AID 1021, 2008; TR-FRET Mcl-1/Bid-Dy647 peptide binding; inhibition, % at 21.7 µM; 0.97% of 220,000 active;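 active means compounds that cut the binding signal by more than half at the single screening dose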;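 further: His-tagged Mcl-1 with europium anti-His antibody binding Bid BH3 peptide; 0% = Mcl-1 plus peptide wells and 100% = peptide-only wells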
GLD-1 TGE cf – GLD-1/TGE RNA binding inhibitors, retest, confirmation, biochemical, fluorescence polarization, triplicate | AID 2459, 2010 | GLD-1/FL-TGE RNA fluorescence polarization | 10% of 550 active | inhibition, % at 5.96 µM | shares compounds with GLD-1 TGE inh;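 active means average inhibition across triplicates above the hit cutoff set in the primary screen, cut at about 32% in these data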;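 further: 0% = GLD-1 with RNA probe and DMSO and 100% = wells lacking GLD-1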
Starred values were filed as active, the others as inactive; nt = no result shown.

SMILES	Mcl-1 Bim block	GLD-1 TGE inh	MCL1-BIM inh	Mcl1-Noxa inh	Bcl-xL primary	Mcl1 Bid PPI	GLD-1 TGE cf
O=C(O)/C=C/C(=O)NCc1ccccc1	-1	0	2	16	5	-7	nt
Nc1cccc2c1C(=O)N(C(=O)c1cccc(S(=O)(=O)N3CCCCCC3)c1)C2=O	-1	38*	31	6	28	-15	15
CC(C)(C)OC(=O)NN1CC(=O)N2Cc3[nH]c4ccccc4c3C[C@H]2C1=O	nt	4	-8	nt	1	nt	nt
CC(=O)Nc1c2c3c(cccc3n(C)c1=O)C(=O)c1ccccc1-2	0	32*	50*	10	47*	-15	8
COc1cc(OC)cc(C(=O)NCc2ccc3c(c2)cc(C)n3C)c1	-2	52*	35	20	30*	-47	7
CCOC(=O)c1cc2c(ccn2C)n1CC(=O)N(Cc1ccccc1)c1ccccc1	-3	36*	2	16	6	-62	56*
COc1cccc(C(=O)NN2CC(O)=C(c3nc4ccccc4s3)C2=N)c1	1	31*	1	13	0	-21	-7
CCCn1c(N)c(N(CCOC)C(=O)Cc2ccc(S(=O)(=O)N3CCOCC3)s2)c(=O)[nH]c1=O	nt	38*	39	nt	41*	nt	51*
CCOC(=O)CSc1nnc(CSc2nc(C)cc(C)n2)n1Cc1ccco1	0	36*	10	8	9	-13	2
Nc1cccc2c1C(=O)N(Cc1cccc(Cl)c1)C2=O	-1	32*	23	6	22	11	39*
COC(=O)c1c(C(=O)OC)c2cccc3cc(-c4ccccc4)c4ccc1c4n32	8	31*	33	50	25	-37	15
COc1ccc(Nc2nc(-c3ccncc3)nc3ccccc23)cc1	nt	-3	-4	nt	2	nt	nt
CC(C)[C@H](N)C(=O)N1CCC(C(=O)N[C@@H](Cc2ccccc2)C(=O)NCc2ccc(F)cc2)CC1	nt	-5	2	nt	2	nt	nt
CCN(C(=O)COC(=O)c1cccs1)c1c(N)n(Cc2ccccc2)c(=O)[nH]c1=O	nt	-2	-18	nt	-3	nt	nt
O=c1oc2cc(O)ccc2cc1S(=O)(=O)c1ccccc1	nt	40*	30	nt	27	nt	12
CCCCC1=CC2=C(c3ccco3)C(=O)C(C)(OC(=O)c3ccc(OC)cc3)C(=O)C2=CN1C(CO)CO (stereo unspecified)	nt	34*	25	14	25	-123	15
CC1Cc2ccccc2N1C(=O)CN1CCN(Cc2ccccc2)CC1 (stereo unspecified)	nt	4	-3	nt	0	nt	nt
Cc1ccc(C)c2[nH]c(=O)c(C(c3nnnn3C(C)(C)C)N3CC=C(c4ccc(F)cc4)CC3)cc12 (stereo unspecified)	0	nt	nt	0	nt	-28	nt
CCN1CCN(Cc2ccc(NC(=O)c3ccc(C)c(NC(=O)c4ccnnc4)c3)cc2C(F)(F)F)CC1	nt	39*	-7	8	-1	-59	2
COc1ccc(S(=O)(=O)N2CCOCC2)cc1NC(=O)CN1C(=O)NC2(CCCCC2C)C1=O (stereo unspecified)	nt	-3	-18	nt	-8	nt	nt
CCOC(=O)CSc1nnc(Cc2cc(=O)[nH]c(=O)[nH]2)n1-c1ccc(Cl)cc1	0	38*	26	21	21	-14	7
CSC1=NC(C)(C)CC2(C)Nc3ccccc3N12 (stereo unspecified)	-1	47*	6	-3	15	-89	0
